aSyn UTR act – Activators via SNCA 5'UTR binding, MLPCN. alpha-synuclein 5'UTR reporter, activators screen. activity score, % (tested at 7.5 µM), hits read low. 300,000 tested, 7.1% active. AID 1814, 2009; in the data active means activity score below about -60%
Numbers stand for hits. Only a sample is shown.

CCCc1ccc2oc(C(=O)N(C)Cc3nccs3)c(C)c2c1 was read as aSyn UTR act -149.
For Cc1cc(/C=C(/C#N)C(=O)Nc2ccccc2)c(C)n1-c1cccnc1 the results were aSyn UTR act -160.
CCNC(=S)Nc1cc(-c2ccc(Cl)cc2)[nH]n1 was read as aSyn UTR act -86.5.
`COc1cccc(C2Nc3ccccc3C(=O)N2Cc2ccccc2)c1` (centres undefined) gave aSyn UTR act inactive.
For COc1ccc(NC(=O)c2cccc(F)c2)cc1Cl the results were aSyn UTR act -205.6.
`CC(C)CCSc1nc(N2CCOCC2)c2c(c1C#N)CC(C)(C)OC2` gave aSyn UTR act inactive.
Cc1ccc(-c2noc(C3CCCN(C(=O)c4ccccc4Br)C3)n2)o1 (centres undefined) was read as aSyn UTR act -92.
For COc1ccccc1Nc1nc(C2(C)CCC(=O)O2)cs1 (centres undefined) the results were aSyn UTR act -106.
Screening CC(=O)N(C)c1ccc(NC(=O)c2ccco2)cc1 returned aSyn UTR act -80.
`CCOc1ccc(/C=N/NC(=O)Nc2ccccc2)cc1` gave aSyn UTR act -120.
For CN(C)c1oc(-c2ccc(OCc3ccccc3)cc2)nc1C#N the results were aSyn UTR act -109.2.
`C/C(=C\C(=O)c1ccc(Br)cc1)NCc1ccccc1` gave aSyn UTR act -113.
CC(C)c1ccc(/C=C2\SC(=S)N(CCC(=O)NCCCn3ccnc3)C2=O)cc1 was read as aSyn UTR act inactive.
Screening O=C(/C=C/Nc1ccc(F)cc1)c1cccs1 returned aSyn UTR act -114.5.
For Cc1cc(NCC2CCCCC2)nc2ccccc12 the results were aSyn UTR act -69.
`CC1=Nc2cc(C(=O)NCC3CCCO3)ccc2Sc2ccc(Br)cc21` (centres undefined) gave aSyn UTR act -113.
O=C(Nc1ccc(Nc2ccccc2)cc1)c1ccco1 was read as aSyn UTR act -150.
`CCNC(=S)NNC(=O)c1csc(C(C)C)c1` gave aSyn UTR act -75.5.
Screening CNC(=O)c1ccc(-c2ccc(F)cc2)s1 returned aSyn UTR act -101.
CCc1ccc(-n2nc3ccc(NC(=O)c4ccc5c(c4)OCO5)cc3n2)cc1 was read as aSyn UTR act -66.
COc1ccccc1NC(=O)Cn1nnc(-c2ccccc2NC(=O)c2cc3ccccc3oc2=O)n1 was read as aSyn UTR act -119.
Screening Cc1ccc(OCC(=O)O/N=C(\N)c2cccnc2)cc1 returned aSyn UTR act -88.
For COC(=O)c1ccc(NC(=O)C2CCCO2)cc1 (centres undefined) the results were aSyn UTR act -64.
COc1ccc(C2=C/C(=C\c3ccccc3OC(C)=O)C(=O)O2)cc1 was read as aSyn UTR act -79.
`C(=N\Nc1ccccc1)/c1ccc(N2CCOCC2)cc1` gave aSyn UTR act -153.7.
For CC(=O)NCc1ccc(C(=O)CCl)s1 the results were aSyn UTR act -64.
`c1ccc(OCc2nc3ccccc3[nH]2)cc1` gave aSyn UTR act -153.
Screening O=C(CN1CCCC1)Nc1nc(-c2ccc3c(c2)CCN3C(=O)c2ccccc2F)cs1 returned aSyn UTR act -123.
For CN(C)S(=O)(=O)c1ccc(C(=O)Nc2nc(-c3cccs3)cs2)cc1 the results were aSyn UTR act -99.3.
Screening Nc1[nH]ncc1N=Nc1ccc(Cl)cc1 returned aSyn UTR act -89.
For c1ccc(-c2cc(N3CCCCC3)ncn2)cc1 the results were aSyn UTR act -135.
For COc1ccc(C(CC(=O)c2ccccc2)S(=O)(=O)c2ccc(C)cc2)cc1 (centres undefined) the results were aSyn UTR act -186.1.
`Nc1ccc2oc(-c3ccccn3)nc2c1` gave aSyn UTR act -133.
Screening c1ccc(-c2onc(-c3ccco3)c2-c2ccc3[nH]ccc3c2)cc1 returned aSyn UTR act -65.1.
CC(=O)N(O)CCCCCNC(=O)CCC(=O)N(O)CCCCCNC(=O)CCC(=O)N(O)CCCCCN was read as aSyn UTR act inactive.
For O=C(Nc1nc(NC(=O)c2ccco2)n(-c2ccccc2)n1)c1ccccc1 the results were aSyn UTR act inactive.
CCCC(C)C(=O)Nc1nc(C)c(-c2csc(Nc3cc(OC)ccc3OC)n2)s1 (centres undefined) was read as aSyn UTR act inactive.
COc1ccc(C2=Nn3c(nnc3-c3ccco3)SC2)cc1OC was read as aSyn UTR act inactive.
Cc1nc(N)sc1-c1csc(Nc2ccccn2)n1 was read as aSyn UTR act -168.
For O=C(COc1ccc(/C=N/NC(=O)c2ccncc2)cc1)Nc1ccccc1 the results were aSyn UTR act -72.
For Oc1ccc(NC(=S)N=Nc2c(O)[nH]c3ccccc23)cc1 the results were aSyn UTR act -130.7.
`O=C(CS(=O)(=O)c1ccccc1)N1CCc2ccccc21` gave aSyn UTR act -107.
For CNC(=O)c1ccc(-c2ccc(OC)cc2)s1 the results were aSyn UTR act -151.
c1ccc(-c2csc(NNC3=NCCCCC3)n2)cc1 was read as aSyn UTR act -72.
`CN(C)c1ccc(/C=N/N2CCN(c3ccccn3)CC2)cc1` gave aSyn UTR act -126.
`CCCCOC(=O)Nc1ccc(N2CCCCC2)cc1` gave aSyn UTR act -158.
`COc1ccc2c(=O)c3c(=O)n(-c4ccccc4)c(-c4ccc(C)cc4)nc3oc2c1` gave aSyn UTR act -79.
For O=C(Nc1ccccc1F)c1ccc(C(=O)c2ccccc2)cc1 the results were aSyn UTR act -100.
Screening COc1cc(/C=C/[N+](=O)[O-])ccc1OCc1cccc(C(=O)O)c1 returned aSyn UTR act inactive.
Screening O=[N+]([O-])c1cc(-c2nc(-c3ccncc3)no2)ccc1Cl returned aSyn UTR act -79.
Cc1cc2c(C)cc(=O)[nH]c2cc1NC(=O)CCl was read as aSyn UTR act -69.8.
`O=C(CSc1ccc(Cl)cc1)Nc1cccc(-c2nc3ccccc3[nH]2)c1` gave aSyn UTR act -89.
Screening N#Cc1ccccc1NC(=O)COc1ccc2c(c1)OCO2 returned aSyn UTR act -130.
`CCOC(=O)c1cn(CC)c2c(ccc3ccccc32)c1=O` gave aSyn UTR act -90.
`CC(C)(C)N=C1NN=C(c2ccc(Cl)cc2)CS1` gave aSyn UTR act -108.
Screening CCCc1cc(=O)n2[nH]cc(-c3ccc(Cl)cc3)c2n1 returned aSyn UTR act inactive.
NS(=O)(=O)c1cccc(NC(=O)CCSc2ccccc2Cl)c1 was read as aSyn UTR act -120.1.
For COc1ccccc1/C=C1\SC(N2CCC(C)CC2)=NC1=O the results were aSyn UTR act -94.
For CC1CCC(NC(=O)c2ccc(NC(=O)c3ccc(=O)[nH]c3)cc2)CC1 (centres undefined) the results were aSyn UTR act -67.5.
CC1CN(C(=O)c2cccc(COc3ccccc3Cl)c2)CC(C)O1 (centres undefined) was read as aSyn UTR act -145.
CC1CCCC/C1=N\NC(=S)Nc1ccccc1 (centres undefined) was read as aSyn UTR act -132.
`O=C(N/N=C/c1ccc(O)cc1)Nc1cccc2nsnc12` gave aSyn UTR act -73.
Cc1cccc(/C(N)=N/OC(=O)c2ccc(Br)o2)c1 was read as aSyn UTR act -210.
